Values joined by “and” are separate entries in the source; they are usually repeats but may differ in a detail not shown here. Equal values may be shown once. Results filed as inconclusive are left out. Where a call stands in place of a potency, no number is given. Where a structure was tested more than once in an assay, its records may differ in their call. Active and inactive are the calls of the source. Calls come from the whole dose curve; as a rule, active = well fitted cell-killing curve with a large enough effect in the repeat runs; inconclusive = weak or mixed curves, or effect the other way; inactive = no such curve, though single readings can be large or run the other way.
Experiment: qHTS assay to identify small molecule antagonists of the sonic hedgehog signaling (Shh) pathway - cell viability counter screen (AID 1259367); note: nearly all actives have a fitted effect of over 55% in size
Conditions: NIH/3T3 Gli1-Luc viability, CellTiter-Fluor, 24 h; series mostly up to 92.4 µM
Source text: National Center for Advancing Translational Sciences [NCATS]
NIH Chemical Genomics Center [NCGC]
U.S. Environmental Protection Agency [EPA]
National Institutes of Environmental Health Sciences [NIEHS]
National Toxicology Program [NTP]
U.S. Food and Drug Administration [FDA]
The sonic hedgehog (Shh) pathway is essential for normal embryonic development. Dysregulation of the Shh pathway can cause severe developmental defects in organs. Therefore chemicals that interfere with the pathway are potential developmental toxicants. A cell line designated 3T3Gli1-Luc (DMB/OARSA/CFSAN/FDA, Laurel, MD), a NIH/3T3 derived clone containing stably integrated Gli1-Luc reporter is used to detect chemical interference of the Shh pathway, by changes in the expression of the firefly Luc gene under the control of the Gli1 transcriptional response element. This cell line was used to screen Tox21 libraries for identifying and prioritizing the potential developmental toxicants that interfere Shh pathway. Conditioned medium-stimulated mode was used to screen for chemicals inhibiting Shh signaling. The cytotoxicity of the compounds was tested in parallel by measuring the cell viability using CellTiter-Fluor assay system (Promega, Madison, WI) in the same wells.
Tox21 Assay Protocol Summary:
3T3 Gli1-Luc cells were dispensed at 2,000 per well in 5uL of culture medium into white solid bottom 1536-well plates (Greiner Bio-One, Monroe, NC) using a Multidrop Combi (Thermo Scientific, Waltham, MA) dispenser. The assay plates were incubated at 37 C and 5% CO2 for 4hr, and then 23nL of compounds dissolved in DMSO and positive control were transferred using a Pintool station (Wako, San Diego, CA). The compound transfer was followed by the addition of 1ul conditioned medium or assay buffer using two separate tips of Flying Reagent Dispenser (FRD, Aurora Discovery, San Diego, CA). The assay plates were incubated at 37C and 5% CO2 for 24hr. For viability read, after 23hr of compound treatment, 1uL of CellTiter-Fluor reagent (Promega Corporation, Madison, WI) was added to each well of the assay plates using Flying Reagent Dispenser (FRD, Aurora Discovery, San Diego, CA) and incubated the assay plates at 37C for 1hr. The fluorescence signal was quantified using a ViewLux plate reader (Perkin Elmer, Shelton, CT).
Potency is the fitted concentration of half-maximal effect.

| SMILES | Potency | viability change, negative = cytotoxic |
| --- | --- | --- |
| O=S(=O)(c1ccc(Cl)cc1)c1ccc(Cl)cc1 | inactive | – |
| CC(Cl)CN(C)C (stereo not given) | inactive | – |
| N#Cc1ccc(O)cc1 | inactive | – |
| N#CCCSCCC#N | inactive | – |
| BrCBr | inactive | – |
| CCCN(CCC)c1c([N+](=O)[O-])cc(S(N)(=O)=O)cc1[N+](=O)[O-] | 24.3 µM (active) | – |
| S=C(SSC(=S)N1CCCCC1)N1CCCCC1 | 5.96 µM (active) | – |
| COP(=O)(OC)SCn1c(=O)oc2cc(Cl)cnc21 | inactive | – |
| CCC[CH2][Sn]([CH2]CCC)([CH2]CCC)[O]C(=O)c1ccccc1 | 0.864 µM (active) | – |
| c1ccc2cc3c(cc2c1)-c1cccc2cccc-3c12 | inactive | – |
| ClCc1ccccc1CCl | inactive | – |
| CCCCCCCCc1ccc(O)cc1 | inactive | – |
| CC(C)(C)c1ccc(CSc2cnn(C(C)(C)C)c(=O)c2Cl)cc1 | inactive | – |
| Clc1ccc(COC(Cn2ccnc2)c2ccc(Cl)cc2Cl)cc1 (stereo not given) | 45.3 µM (active) and 27.2 µM (active) and inactive | – |
| CC(C)OC(=O)C(O)(c1ccc(Cl)cc1)c1ccc(Cl)cc1 | inactive | – |
| COP(=O)(CCC(=O)NCO)OC | inactive | – |
| c1ccc2c(c1)OCC(C1=NCCN1)O2 (stereo not given) | 2.11 µM (active) | – |
| CC(C)(C)OO | inactive | – |
| NNC(=O)c1ccccc1 | 39.6 µM (active) | – |
| Cn1cc(C2=C(c3cn(C4CCN(Cc5ccccn5)CC4)c4ccccc34)C(=O)NC2=O)c2ccccc21 | inactive | – |

| SMILES | Potency | viability change, negative = cytotoxic |
| --- | --- | --- |
| O=c1oc2ccccc2c(O)c1Cc1c(O)c2ccccc2oc1=O | inactive | – |
| Clc1ccc(Oc2ccccc2)cc1 | inactive | – |
| O=[N+]([O-])c1ccc2ccc3cccc4ccc1c2c34 | inactive | – |
| CC(O)C#N (stereo not given) | inactive | – |
| N#CCc1ccc(Cl)cc1 | inactive | – |
| Oc1ccc(C(c2ccc(O)cc2)(C(F)(F)F)C(F)(F)F)cc1 | inactive | – |
| CCCN(CCC)CCc1c[nH]c2ccccc12 | inactive | – |
| CC1(C)C(/C=C(\Cl)C(F)(F)F)C1C(=O)OC(C#N)c1cccc(Oc2ccccc2)c1 (stereo not given) | inactive | – |
| Brc1c(Br)c(Br)c(Oc2c(Br)c(Br)c(Br)c(Br)c2Br)c(Br)c1Br | – | 4.4% [at 19 µM] (inactive) |
| Cc1cc(SCc2sc(-c3ccc(C(F)(F)F)c(F)c3)nc2C)ccc1OCC(=O)O | 30.6 µM (active) | – |
| Clc1ccc(-c2ccccc2)cc1 | inactive | – |
| CCN | inactive | – |
| CCCCCCCCCCCCCCCCCCn1cc[n+](C)c1 | 30.5 µM (active) | – |
| OC(Cc1ccccc1Cl)(Cn1cncn1)C1(Cl)CC1 (stereo not given) | inactive | – |
| COC(=O)N(C(=O)N1COC2(C(=O)OC)Cc3cc(Cl)ccc3C2=N1)c1ccc(OC(F)(F)F)cc1 (stereo not given) | inactive | – |
| C[C@H]1CC[C@@H]2[C@@H](C)[C@H]3[C@H](C[C@H]4[C@@H]5CC=C6CC(O[C@@H]7O[C@H](CO)[C@H](O)[C@H](O[C@@H]8O[C@H](CO)[C@@H](O)[C@H](O)[C@H]8O)[C@H]7O[C@H]7O[C@@H](C)[C@H](O)[C@@H](O)[C@H]7O)CC[C@]6(C)[C@H]5CC[C@]34C)N2C1 (stereo not given in full) | inactive | – |
| CC1(C)[C@H](C(=O)O[C@H](C#N)c2cccc(Oc3ccccc3)c2)[C@@H]1/C=C(\Cl)C(F)(F)F | inactive | – |
| CCCCOP(=O)(CCCC)OCCCC | inactive | – |
| CCCCCCCCCCCCCC[P+](CCCCCC)(CCCCCC)CCCCCC (tested in a mixture with another compound) | 48.6 µM (active) | – |
| CC(C)CC(C)(c1ccc(O)cc1)c1ccc(O)cc1 | 61.3 µM (active) | – |

From PubChem BioAssay (Tox21)
